This is an account of results in PubChem BioAssay AID1985 (Southern Research Specialized Biocontainment Screening …, 2009).

Screen size: about 2,300 compounds; about 1,000 (43%) were called active. How the calls were made is not given here. The set was probably picked from earlier hits. This is one part of the list. Results with a measured potency or affinity are listed apart.

This assay can be described thus: PhoP regulon inhibitor project modified counter assay, GFP fluorescence readout, dose response (AID 1985). The following applies: S. Typhi, 4 h; series mostly up to 150 µM; inhibition: at the top concentration.
As for `O=[N+]([O-])c1cccnc1S(=O)(=O)c1ccccc1`, the “inhibition” value was 5.89% (inactive).

Turning to `CCCCCNc1nc(N2CCCC2)c2c(c1C#N)CCN(C)C2`, the “inhibition” value was 19% (inactive).

For the compound `O=C(NCCO)C(=O)c1c(-c2ccc(Cl)cc2)cc2ccccn12`, the “inhibition” value is -11.6% (inactive).

As to `COCCn1c(SCC(=O)Nc2nnc(C)s2)nnc1-c1c[nH]c2ccccc12`, the “inhibition” value was -7.27% (inactive).

As to `CCCCNC(=O)NS(=O)(=O)c1ccc(C(=O)OC)o1`, the “inhibition” value was -19% (inactive).

As to `CCC(Sc1nc2ccncc2[nH]1)C(=O)Nc1ccc(C)c(Cl)c1` (configuration not stated), the “inhibition” value was 12.9% (inactive).

With `O=C(COc1ccc(Cl)cc1)Nc1cccc(-c2ccc3nncn3n2)c1`, the “inhibition” value was 17.3% (inactive).

As for `Cc1cccc(NC(=O)CSc2nc3c([nH]c4ccccc43)c(=O)n2C)c1`, the “inhibition” value is 11.8% (inactive).

Take `O=C(Cc1ccccc1)NCC(=O)Nc1cccc(Cl)c1`: the “inhibition” value was -7.98% (inactive).

With `CCCCC(=O)Nc1ccc(F)c(Cl)c1`, the “inhibition” value is 9.09% (inactive).

In the case of `Nn1cnnc1SCC(=O)Nc1ccc(C2CCCCC2)cc1`, the “inhibition” value is 8.77% (inactive).

Consider `Cc1ccc(NC(=O)c2cc(NC(=O)CCCC(=O)O)ccc2Cl)cc1Cl`, for which the “inhibition” value is -2.02% (inactive).

As for `Cc1cnc(C(=O)OCC(=O)Nc2cccc(Cl)c2)cn1`, the “inhibition” value was 1.01% (inactive).

Turning to `CCS(=O)(=O)N1CCN(C2CCC(c3ccccc3)CC2)CC1` (configuration not stated), the “inhibition” value is 17.6% (inactive).

Regarding `C[N+]12CN3CN(CN(C3)C1)C2`, the “inhibition” value was -32.6% (inactive).

With `CC1CCN(CCC(=O)Nc2ccc(Cl)cc2)CC1`, the “inhibition” value was 21.7% (inactive).

For the compound `CCOC(=O)c1ccc(NC(=O)CSC(=S)N2CCOCC2)cc1`, the “inhibition” value was 5.39% (inactive).

`COCc1[nH]nc2c1C(c1c(F)cccc1Cl)C(C#N)=C(N)O2` (configuration not stated): the “inhibition” value is -5.17% (inactive).

As to `CCOC(=O)c1cnn2c1[nH]c(=O)c1ccccc12`, the “inhibition” value is 29.2% (inactive).

For `O=C(CCC(=O)Nc1nnc(C2CCCCC2)s1)NCC1CCCO1` (configuration not stated), the “inhibition” value was 14.5% (inactive).

For `CCCC1C(c2ccc(OC)cc2)C(C#N)(C#N)C2(C#N)CC1(N)NC2=O` (configuration not stated), the “inhibition” value was -9.05% (inactive).

Regarding `COc1ccc(C2CC(=O)N3CN(Cc4ccco4)CSC3=C2C#N)cc1` (configuration not stated), the “inhibition” value was 5.1% (inactive).

For the compound `CCOC(=O)c1sc(N)c(C(=O)OC)c1C`, the “inhibition” value was -7.16% (inactive).

In the case of `CC(C)c1cc(C(=O)Nc2ccc3c(c2)OCO3)no1`, the “inhibition” value is -33.7% (inactive).

Consider `Oc1ccc(C=Nc2cccc3ncccc23)c(O)c1`, for which the “inhibition” value was 14.6% (inactive).

`Cc1oc(/N=C/c2ccc(O)cc2O)c(C#N)c1C`: the “inhibition” value was -15.2% (inactive).

With `Oc1ccc(C=NC2CCCCC2)c(O)c1`, the “inhibition” value was 11.3% (inactive).

Regarding `Oc1ccc(C=Nc2ccc3ncccc3c2)c(O)c1`, the “inhibition” value is 28.7% (inactive).

Turning to `Cc1cc(C=O)c(O)cc1O`, the “inhibition” value was -34.1% (inactive).

With `Cc1nc2ccccc2nc1N/N=C/c1ccc(O)cc1O`, the “inhibition” value was 25.3% (inactive).

As for `CCOc1ccccc1NC1=NC2CS(=O)(=O)CC2S1` (configuration not stated), the “inhibition” value is 6.45% (inactive).

As to `Cc1ccc(-c2cc(N)nc(-c3ccccc3)c2)cc1`, the “inhibition” value is 20.1% (inactive).

Consider `O=C(CN(C(=O)CNS(=O)(=O)c1ccccc1)C1CCCC1)NCc1ccco1`, for which the “inhibition” value is 20.2% (inactive).

`COc1ccccc1NC(=O)CN1CCN(c2ccccc2)CC1`: the “inhibition” value is 11.5% (inactive).

For `CCN1CCN(c2cc(C)c3cc(NC(=S)N4CCN(c5ccccc5F)CC4)ccc3n2)CC1`, the “inhibition” value was -5.31% (inactive).

Consider `COc1cccc(NC(=O)N2CCCC(C(=O)Nc3ccccc3OC)C2)c1` (configuration not stated), for which the “inhibition” value was -17.7% (inactive).

For the compound `O=S(=O)(Nc1cccc(-c2cn3c(n2)SCC3)c1)c1ccc(F)cc1F`, the “inhibition” value is -3.71% (inactive).

For `NC(=O)Oc1cccc(OC(N)=O)c1`, the “inhibition” value is 36.5% (inactive).

Consider `CC(=O)c1ccc(OC(=O)c2cc3ccccc3oc2=O)cc1`, for which the “inhibition” value is -13% (inactive).

With `CCN(CC)c1cc(C)c2cc(NC(=O)c3ccccc3F)ccc2n1`, the “inhibition” value was 6.11% (inactive).

On to `COc1ccc(-n2cnc3c(sc4nc(N5CCOCC5)c5c(c43)CCCC5)c2=O)cc1`, for which the “inhibition” value is -5.75% (inactive).

Regarding `O=C(CCCCCn1c(=S)[nH]c2ccc(N3CCOCC3)cc2c1=O)NC1CCN(Cc2ccccc2)CC1`, the “inhibition” value is -1.01% (inactive).

In the case of `O=C(Nc1ccncc1)c1cc(-c2ccccn2)nc2ccccc12`, the “inhibition” value is 26.8% (inactive).

As for `Cc1cc(Cl)ccc1OCC(=O)Nc1nc(-c2cccnc2)cs1`, the “inhibition” value was 16.9% (inactive).

As to `CC(C)[C@H](NC(=O)c1ccccc1Cl)C(=O)Nc1nc(-c2ccccn2)cs1`, the “inhibition” value was -20.5% (inactive).

As to `CC1CC(C)CN(S(=O)(=O)c2ccc3c(c2)oc(=O)n3CC(=O)N(C)Cc2ccccc2)C1` (configuration not stated), the “inhibition” value was 4.43% (inactive).

In the case of `COc1ccccc1Nc1nc(Cl)c(C=O)s1`, the “inhibition” value was 20.2% (inactive).

In the case of `c1ccc2c(c1)CCc1ccccc1C2=C1CCNCC1`, the “inhibition” value is -28.7% (inactive).

In the case of `COc1ccc(Cn2nnnc2C(c2cc3ccc(OC)cc3[nH]c2=O)N2CCC(C)CC2)cc1` (configuration not stated), the “inhibition” value is 0.02% (inactive).

Regarding `Clc1ccc(CN2CCN(/N=C/c3ccco3)CC2)cc1`, the “inhibition” value was -0.84% (inactive).

As to `CCOc1ccc(N2C(=O)S/C(=C\c3ccc(O)c(OC)c3)C2=O)cc1`, the “inhibition” value is 14.3% (inactive).

On to `Fc1ccc(NC(=S)Nc2cc(-c3ccccc3)[nH]n2)cc1Cl`, for which the “inhibition” value is -10.5% (inactive).

In the case of `C/[N+]([O-])=C1\Cc2ccccc2C1=O`, the “inhibition” value was -7.55% (inactive).

Consider `COc1ccc(CCN(C(=O)C(F)(F)F)C(C(=O)NC2CCCC2)c2cccs2)cc1` (configuration not stated), for which the “inhibition” value is 10.9% (inactive).

Turning to `O=C(O)c1cccc(NC2=Nc3cccc4cccc2c34)c1`, the “inhibition” value was -3.67% (inactive).

Take `Cc1cc(C)c2c(N)c(C(=O)c3ccc(Cl)c(Cl)c3)sc2n1`: the “inhibition” value was -12.8% (inactive).

Consider `COc1ccc(Cl)cc1N(C)C(=O)CCNC(=O)Cn1cnc2ccccc2c1=O`, for which the “inhibition” value was 19.2% (inactive).

As to `COc1ccc(Nc2cc(C)nc(NCc3ccccc3)n2)cc1`, the “inhibition” value is 20.2% (inactive).

For `Cc1cc(N2CCC(C)CC2)nc(NCc2ccccc2)n1`, the “inhibition” value is 21.8% (inactive).

`CN(C)C=NC(=O)c1cc(C(=O)c2ccc(Cl)cc2Cl)c[nH]1`: the “inhibition” value is 26% (inactive).

Turning to `CCN(CC)CCN(C(=O)c1cccc([N+](=O)[O-])c1)c1nc2ccc(OC)cc2s1`, the “inhibition” value was 33.3% (inactive).

With `C=CCOc1ccc(Cl)cc1CNC1CCCC1`, the “inhibition” value is 20.3% (inactive).

For `O=C(COc1ccc(Br)cc1CNCCc1ccccc1)NCc1ccccc1`, the “inhibition” value was 26.1% (inactive).

As for `CC(=O)c1c(C)[nH]c(C(=O)OCC(=O)NCC(C)C)c1C`, the “inhibition” value was -5.83% (inactive).

In the case of `Cc1c(CN(C)C)c2c(n1Cc1ccccc1)C(=O)c1ccc(Br)cc1-2`, the “inhibition” value is 28% (inactive).

As to `NC(=O)c1ccc[n+]([C@H]2O[C@@H](COP(=O)([O-])OP(=O)(O)OC[C@H]3O[C@@H](n4cnc5c(N)ncnc54)[C@H](O)[C@@H]3O)[C@H](O)[C@@H]2O)c1`, the “inhibition” value is 33.2% (inactive).

In the case of `CCOC(=O)C(NC(=O)c1cccnc1)(Nc1cccc(C)n1)C(F)(F)F` (configuration not stated), the “inhibition” value is -7.66% (inactive).

For the compound `Cn1c(=O)c(=O)n(C)c2cc(S(=O)(=O)N3CCc4ccccc43)ccc21`, the “inhibition” value is -1.84% (inactive).

In the case of `COc1ccc(-c2nc3cc(NC(=O)Cc4ccc(OC)c(OC)c4)ccc3o2)cc1`, the “inhibition” value was -33.6% (inactive).

`COC(=O)c1cc2oc(C)cc2n1CC(=O)Nc1ccc(C)c(C)c1`: the “inhibition” value is 3.22% (inactive).

Consider `CC(C)OC(=O)Cn1c(=O)sc2ccccc21`, for which the “inhibition” value is -7.83% (inactive).

In the case of `CC(=O)Nc1ccccc1-c1nc2ccc(C(=O)N3CCN(c4cc(C)ccc4C)CC3)cc2[nH]c1=O`, the “inhibition” value was -0.17% (inactive).
